Compound activity: PubChem BioAssay, The Scripps Research Institute Molecular Screening Center
An excerpt weighted towards active compounds, which were near 5.7% of everything screened.
hcDAF-12 act = H. contortus DAF-12 activation, primary screen | hit rate 1.4% among 370,000 | HEK293 hcDAF-12 lit1-tk-luc reporter, luminescence; 0% DMSO, 100% Δ7-dafachronic acid | activation, % at 6.8 µM;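 active means activation above the mean of all tested compounds plus 3 SD, cut at about 5.5% in these data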
DAX1 inh-1 = NR0B1 (DAX1) inhibition. hit rate 0.99% among 340,000. P51843. inhibition, % at 6.75 µM. HEK293 Gal4-DAX1 luciferase reporter, luminescence;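 active means inhibition above the mean over all tested compounds plus 3 SD, cut at about 4.2% in these data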;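 further: inhibition shows as a rise in luminescence from relieved DAX1 repression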
Target sequence (P51843 207-470 limits assumed): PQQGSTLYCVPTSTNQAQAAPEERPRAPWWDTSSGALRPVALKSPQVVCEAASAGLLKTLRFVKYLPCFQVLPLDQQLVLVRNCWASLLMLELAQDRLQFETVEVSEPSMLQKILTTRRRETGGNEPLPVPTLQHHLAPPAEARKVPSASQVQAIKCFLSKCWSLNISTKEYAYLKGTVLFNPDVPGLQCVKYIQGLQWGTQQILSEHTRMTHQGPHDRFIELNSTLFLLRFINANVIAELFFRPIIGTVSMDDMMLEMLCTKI
DAX1 inh-2 = DAX1 (NR0B1) inhibition, primary screen. HEK293T StAR-luciferase reporter, SF-1/DAX-1 repression relief. inhibition, % at 6.8 µM. hit rate 1.1% among 370,000. AID 652010;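 active means inhibition above the mean over all tested compounds plus 3 SD, cut at about 3.6% in these data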;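 further: higher inhibition means more luminescence from relief of DAX-1 repression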
hgDAF-12 ag = hgDAF-12 agonism, primary luciferase screen | hit rate 1.8% among 370,000 | activation, % at 6.8 µM | HEK293 GAL4-hgDAF12 UAS-luciferase reporter, agonist luminescence; normalized to butyrate control | AID 687014;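 active means activation above a cutoff set at the mean of all screened compounds plus 3 SD, cut at about 10% in these data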
ssDAF12 agonist = S. stercoralis DAF-12 activation, primary screen; HEK293 ssDAF-12/GRIP1 lit1-tk-luc reporter, luminescence; % of 3 µM dafachronic acid response; activation, % at 6.8 µM; hit rate 1% among 370,000; AID 652126;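 active means activation above the mean over all tested compounds plus 3 SD, cut at about 0.9% in these data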
AHR act = activators of human aryl hydrocarbon receptor; P35869; activation, % at 5 µM; AID 2796; hit rate 2.5% among 320,000; AHR-responsive luciferase reporter cells, luminescence; in the data active means activation above about 47%
LXRb hcDAF ctr = LXR-beta agonism as hcDAF-12 counter-screen; shares compounds with hcDAF-12 act; HEK293 Gal4-LXR tk-luc reporter, luminescence, 24 h; normalized: DMSO 0%, positive control 100%; activation, % at 6.8 µM; 3,400 tested, under 10 active; AID 743027;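 active means mean percent activation of the reporter above a cutoff set as the average over tested compounds plus their standard deviation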
Target sequence (P55055 whole entry, looked up, the tested form may be a part): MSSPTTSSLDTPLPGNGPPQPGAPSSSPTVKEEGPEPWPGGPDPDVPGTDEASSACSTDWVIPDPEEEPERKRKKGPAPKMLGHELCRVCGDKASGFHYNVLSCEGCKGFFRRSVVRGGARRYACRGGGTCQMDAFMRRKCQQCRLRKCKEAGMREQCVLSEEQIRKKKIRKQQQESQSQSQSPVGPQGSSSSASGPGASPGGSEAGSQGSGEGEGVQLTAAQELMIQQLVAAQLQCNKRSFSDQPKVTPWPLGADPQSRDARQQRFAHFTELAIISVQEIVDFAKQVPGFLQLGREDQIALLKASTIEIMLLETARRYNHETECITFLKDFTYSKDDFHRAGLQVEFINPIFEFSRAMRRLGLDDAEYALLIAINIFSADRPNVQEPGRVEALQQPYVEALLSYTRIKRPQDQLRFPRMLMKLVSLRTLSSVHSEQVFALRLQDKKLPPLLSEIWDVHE
hcDAF12 conf = confirmation of H. contortus DAF-12 agonists; shares compounds with hcDAF-12 act; HEK293 hcDAF-12 lit1-tk-luc reporter, luminescence; % of Δ7-dafachronic acid response; activation, % at 6.8 µM; hit rate 61% among 3,400; AID 743032;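 active means mean activation across triplicate tests above the threshold derived from the earlier primary screen, cut at about 5.5% in these data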
hgDAF12 ag = confirmation of H. glycines DAF-12 agonists. AID 743050. activation, % at 6.8 µM. HEK293 GAL4-hgDAF12 luciferase reporter, agonist mode; percent of butyrate response. shares compounds with hgDAF-12 ag. hit rate 80% among 3,300;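 active means mean activation over triplicate wells above the hit cutoff derived from the earlier primary screen, cut at about 11% in these data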
LXRb DAF12 ctr = LXR-beta agonism as DAF-12 counter-screen; 3,300 tested, under 10 active; shares compounds with hgDAF-12 ag; HEK293 Gal4-LXR luciferase reporter, 24 h; activation, % at 6.8 µM;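 active means mean activation of the triplicate above a set limit carried over from the primary screen, none filed active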
Each line names hits and unclear results; the compound was inactive in the other large screens (follow-up assays come after a bar, where shown).

O=C(Nc1ccc2c(c1)CCC2)c1cc2ccccc2o1	hcDAF-12 act 7.9, hgDAF-12 ag 17, ssDAF12 agonist 1.6 | LXRb hcDAF ctr inactive | hcDAF12 conf inactive | hgDAF12 ag 22 | LXRb DAF12 ctr inactive
Cc1nc(NC(=S)NC(=O)c2ccccc2)sc1C	hcDAF-12 act 8.0, DAX1 inh-1 5.3, hgDAF-12 ag 14 | LXRb hcDAF ctr inactive | hcDAF12 conf 15 | hgDAF12 ag 14 | LXRb DAF12 ctr inactive
Cc1ccc(-c2nc(-c3ccncc3)no2)c(Cl)c1	hcDAF-12 act 7.6, hgDAF-12 ag 16, ssDAF12 agonist 1.5 | LXRb hcDAF ctr inactive | hcDAF12 conf 8.5 | hgDAF12 ag 16 | LXRb DAF12 ctr inactive
CC(C)(C)C(=O)OC12CCCN(C1)/C(=C/c1cccc(Cl)c1)C2 (stereo not given)	none (no result: DAX1 inh-1, AHR act)
CC1=NN(c2ccccc2)C(=O)C1N=Nc1cccc(O)c1 (stereo not given)	hcDAF-12 act 18, hgDAF-12 ag 14, ssDAF12 agonist 1.6 | LXRb hcDAF ctr inactive | hcDAF12 conf 13 | hgDAF12 ag 19 | LXRb DAF12 ctr inactive
C=C(C)C1CC=C(C)/C(=N/NC(=O)CCC(=O)Nc2ccccc2Cl)C1 (stereo not given)	none
CC(C)(C)c1cc[n+](/C(C(=S)Nc2ccccc2F)=C(/[O-])c2ccc3c(c2)OCCO3)cc1	hcDAF-12 act 6.8, hgDAF-12 ag 14 | LXRb hcDAF ctr inactive | hcDAF12 conf 7.3 | hgDAF12 ag inactive | LXRb DAF12 ctr inactive
CCCCCCn1cc(CN2CC(N(C)C)CS2(=O)=O)nn1 (stereo not given)	none (no result: DAX1 inh-1, AHR act)
CCOC(=O)C1CCN(S(=O)(=O)c2ccc3oc(=O)ccc3c2)CC1	none
Cc1ccc(-c2nc3ccc(Cl)cn3c2Cc2cccc(Cl)c2)cc1	hcDAF-12 act 6.6, DAX1 inh-2 4.1, hgDAF-12 ag 14 (no result: DAX1 inh-1, AHR act) | LXRb hcDAF ctr inactive | hcDAF12 conf inactive | hgDAF12 ag inactive | LXRb DAF12 ctr inactive
CC(C)CCOc1ccc(C2CC(=O)N(C)C2=O)cc1 (stereo not given)	none
Cc1ccc(NC(=O)c2onc(C)c2Cl)cc1	hcDAF-12 act 9.1, hgDAF-12 ag 18 | LXRb hcDAF ctr inactive | hcDAF12 conf 12 | hgDAF12 ag 16 | LXRb DAF12 ctr inactive
CCC(=O)N(CC(=O)Nc1sc(C)c(C)c1C(N)=O)C1CCCCC1	none
Cc1cc(NS(=O)(=O)c2ccc(NC(=O)CSc3nnc(-c4ccncc4)n3Cc3ccco3)cc2)nc(C)n1	none (no result: DAX1 inh-1, AHR act)
C(=C\c1nc2ccccc2[nH]1)/c1ccccc1	hcDAF-12 act 7.2, hgDAF-12 ag 14 | LXRb hcDAF ctr inactive | hcDAF12 conf 8.1 | hgDAF12 ag 18 | LXRb DAF12 ctr inactive
COc1ccc(C(=O)N=c2nc3ccccn3s2)cc1	hcDAF-12 act 14, hgDAF-12 ag 17, ssDAF12 agonist 1.3 | LXRb hcDAF ctr inactive | hcDAF12 conf 6.0 | hgDAF12 ag 11 | LXRb DAF12 ctr inactive
CCOC(=O)c1c(NC(=O)CSc2nnnn2C)sc(CC)c1C	none
O=C(Nc1nccs1)c1sc2ccccc2c1Cl	hcDAF-12 act 15, hgDAF-12 ag 18, ssDAF12 agonist 3.0, AHR act 47 | LXRb hcDAF ctr inactive | hcDAF12 conf 16 | hgDAF12 ag 17 | LXRb DAF12 ctr inactive
Cc1ccsc1/C=N/Nc1nc2ccccc2[nH]1	hcDAF-12 act 9.9, DAX1 inh-2 3.7, hgDAF-12 ag 14 (no result: AHR act) | LXRb hcDAF ctr inactive | hcDAF12 conf inactive | hgDAF12 ag 14 | LXRb DAF12 ctr inactive
CCOC(=O)c1c(C)oc2c1c(C(c1cccnc1)N1CCOCC1)c(O)c1ccccc12 (stereo not given)	hcDAF-12 act 10, DAX1 inh-1 4.9, hgDAF-12 ag 13, ssDAF12 agonist 2.6 | LXRb hcDAF ctr inactive | hcDAF12 conf 5.7 | hgDAF12 ag inactive | LXRb DAF12 ctr inactive
Cc1[nH]c2ccccc2c1/C=N\NC(=O)c1ccccc1Cl	none (no result: AHR act)
COc1ccc(C2C(C(=O)N3CCOCC3)CCC(=O)N2c2ccc(OC)cc2)cc1 (stereo not given)	none
C=CCN1C(=O)C(O)(CC(=O)c2ccco2)c2cc(Br)ccc21 (stereo not given)	none
COc1cccc(NC2SC(=O)N(c3ccccc3)C2=O)c1 (stereo not given)	hcDAF-12 act 7.1, DAX1 inh-2 5.5, hgDAF-12 ag 14 | LXRb hcDAF ctr inactive | hcDAF12 conf inactive | hgDAF12 ag 11 | LXRb DAF12 ctr inactive
N#CCCN/N=C(\Cc1nc2ccccc2[nH]1)c1ccccc1	none
COc1cc(-c2nc3ccccc3s2)ccc1O	hcDAF-12 act 8.6, hgDAF-12 ag 14, AHR act 48 | LXRb hcDAF ctr inactive | hcDAF12 conf 7.3 | hgDAF12 ag 14 | LXRb DAF12 ctr inactive
NS(=O)(=O)c1ccc(-n2nncc2-c2ccco2)cc1	none
CN(C)c1ccc(/C=C/c2nc3ccccc3c(=O)[nH]2)cc1	hcDAF-12 act 6.6, hgDAF-12 ag 19 | LXRb hcDAF ctr inactive | hcDAF12 conf 8.1 | hgDAF12 ag inactive | LXRb DAF12 ctr inactive
O=C(Nc1nccs1)c1ccc2ccccc2n1	hcDAF-12 act 18, hgDAF-12 ag 18, ssDAF12 agonist 3.6, AHR act 50 | LXRb hcDAF ctr inactive | hcDAF12 conf 16 | hgDAF12 ag 23 | LXRb DAF12 ctr inactive
Cc1ccc(C(=O)Nc2ncc(C)s2)s1	hcDAF-12 act 6.8, hgDAF-12 ag 17 | LXRb hcDAF ctr inactive | hcDAF12 conf 6.3 | hgDAF12 ag 18 | LXRb DAF12 ctr inactive
Cc1cc(N2CCN(CC(C)(C)O)C[C@H]2C)ccc1N1CCN(Cc2ccccc2)[C@@H](C)C1	none (no result: DAX1 inh-1, AHR act)
COC(=O)[C@]12C[C@H](CC(=O)N3CCSCC3)C(=O)N(Cc3ccc4c(c3)OCO4)C1=C[C@H](COCc1ccccc1)O[C@@H]2C	none (no result: DAX1 inh-1, AHR act)
